# High-throughput results deposited in PubChem BioAssay by National Center for Advancing Translational Sciences (NCATS).
# A selection: hits, their analogues and other compounds. The true share with any hit is near 3.3%.
# AmpC inh no detg = inhibitors of E. coli AmpC beta-lactamase without detergent; P00811; hit rate 0.52% among 330,000; Potency, µM (highest dose often 57.1 µM), for the others: at the top dose activity change, negative = inhibition, most hits filed as inhibitors; AmpC nitrocefin hydrolysis, absorbance 480 nm, 0.0001% Triton;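 also: plate controls were no compound for no effect and no enzyme for full effect; nearly all actives have a fitted effect of over 20% in size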
# Target sequence (P00811 whole entry, looked up): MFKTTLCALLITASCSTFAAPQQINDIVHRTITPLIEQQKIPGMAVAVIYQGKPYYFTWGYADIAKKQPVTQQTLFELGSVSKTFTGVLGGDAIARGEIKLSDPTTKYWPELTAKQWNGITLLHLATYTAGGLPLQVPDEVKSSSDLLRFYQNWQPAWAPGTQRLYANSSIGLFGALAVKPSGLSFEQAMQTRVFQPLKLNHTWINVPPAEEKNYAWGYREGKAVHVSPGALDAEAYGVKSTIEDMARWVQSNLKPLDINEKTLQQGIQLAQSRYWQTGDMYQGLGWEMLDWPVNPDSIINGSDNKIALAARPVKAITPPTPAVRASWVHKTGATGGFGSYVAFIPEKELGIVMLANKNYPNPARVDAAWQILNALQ
#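 20 mM phosphate pH 7.0 + 0.01% (detergent screen) or 0.0001% Triton X-100; 5.3 nM AmpC reagent; cpd preinc 15 min RT; nitrocefin (800 uM stock) to start; A480 q20 s × 4 min; Activity was normalised to no-enzyme and no-compound control wells.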
# AmpC detergent = blocks E. coli AmpC beta-lactamase in detergent assay. AmpC hydrolysis of nitrocefin, absorbance 480 nm, 0.01% Triton. hit rate 0.041% among 370,000. Potency, µM (top dose mostly 114 µM), without a hit: at the highest dose activity change, negative = inhibition, most hits filed as inhibitors. P00811;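 also: 0% = no-compound wells and -100% = no-enzyme wells; nearly all actives have a fitted effect of over 25% in size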
#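 AmpC (5.3 nM in the dispensed reagent) in 20 mM phosphate pH 7.0 with 0.01% (detergent screen) or 0.0001% Triton X-100 was preincubated with compounds for 15 min at room temperature. Nitrocefin was then added from an 800 uM solution, and hydrolysis was followed at 480 nm.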
# Sm TGR block = inhibitors of Schistosoma mansoni thioredoxin glutathione reductase; Q962Y6; purified TGR, DTNB reduction, TNB absorbance 405 nm; hit rate 3% among 360,000; Potency, µM (series often up to 114 µM), without a hit: at the top dose activity change, negative = inhibition, hits mostly inhibitors; also: nearly all actives have a fitted effect of over 60% in size
#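 Kinetic colorimetric format: TGR-catalysed, NADPH-driven DTNB reduction monitored via TNB absorbance. Enzyme dispensed at 20 nM; compound exposure 15 min at room temperature before reaction start.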
# * hit, by the source's call; ? = inconclusive; . = no result shown; [ ] = remark or other dose. Calls follow the shape of the dose curve; as a rule, active = well fitted curve in the direction sought with a large enough effect; inconclusive = small, poorly fitted or top-dose-only effect, or another doubt; inactive = no such curve, though single readings can be large; an effect the other way counts as inactive or inconclusive. Unless noted, % is scaled to controls: 0 for no effect and ±100 for the full control effect; potency is read from the fitted curve at half-maximal effect.
SMILES,AmpC inh no detg,AmpC detergent,Sm TGR block
CC(=O)N1CCc2cc(C(=O)CN3CCCN(Cc4ccc(F)cc4)C3)ccc21,27%,-14%,45µM*
CCc1c(C)c(C#N)c2[nH]c3ccccc3n2c1=S,-35%,-5%,0.56µM*
Cc1nonc1C1CCCN1C(=O)c1cc(COc2ccc(F)cc2Cl)on1 (configuration not stated),86%,2%,-3%
COc1cccc(C(C2C(=O)CC(C)(C)CC2=O)C2C(=O)CC(C)(C)CC2=O)c1,27%,-3%,?
COc1ccccc1NS(=O)(=O)c1ccc(C(=O)OCC(=O)NCc2ccco2)cc1,-9%,?,40µM*
O=C1/C(=C\c2cc([N+](=O)[O-])ccc2O)SC(=S)N1Cc1ccc(Cl)cc1,3.5µM*,3%,-7%
CCOC(=O)c1c(-c2ccc(F)cc2)csc1NC(=O)C1CC=CCC1C(=O)O (configuration not stated),-18%,0%,.
O=C(NCc1ccc(F)cc1)c1ccc(CS(=O)(=O)c2ccc(Cl)cc2)o1,.,-1%,-10%
CCOC(=O)Nc1sc(NS(=O)(=O)c2ccc(C)cc2)nc1C,-48%,-9%,?
Cc1ccc(CNC(=O)CCSCc2ccccc2C)cc1,-11%,-16%,13%
C1=CC(Cc2cncs2)c2ccccc21 (configuration not stated),-10%,-1%,50µM*
N[C@@H](C(=O)N[C@@H]1C(=O)N2C(C(=O)O)=C(Cl)CS[C@H]12)c1ccccc1,-30%,-16%,-22%
CCCCn1c(SCC(=O)Nc2ccc(OC)cc2)nc2ccc(N3CCOCC3)cc2c1=O,3%,-5%,28µM*
Cc1cc2c(c(=O)o1)C1O[C@](c3ccsc3)(Cc3cc(C#N)ccc31)O2,-50%[11.4 µM],?,?
COc1ccc(/C=C2/C(=O)NC(=O)N(Cc3ccco3)C2=O)cc1,23%,11%,.
Cc1cc(COC(=O)C2N3C(=O)[C@@H](NC(=O)COc4ccccc4)[C@H]3SC2(C)C)on1 (some centres not stated),25%,2%,2%
CC1CCCCN1C(=O)CN(C)S(=O)(=O)c1cccc2nsnc12 (configuration not stated),-1%,-7%,-5%
COc1cccc(NC(=S)NCc2cccnc2)c1,-14%,-10%,45µM*
CCCCn1c(N)c(N(CCOC)C(=O)c2cc(-c3ccco3)nc3ccccc23)c(=O)[nH]c1=O,-14%,?,25µM*
Cc1nn(C)cc1CN(C)C(=O)c1cc2nc(-c3ccco3)cc(C(F)(F)F)n2n1,119%,11%,35µM*
COc1cccc(CN2CCC(n3nccc3NC(=O)CCOc3ccccc3)CC2)c1,47%,1%,-3%
C=CCn1c(COc2ccc3c(c2)CCCC3)nnc1SCC(=O)Nc1cccc(SC)c1,23%,7%,31%
Cc1c(NC(=O)COC(=O)C2=COCCO2)cccc1[N+](=O)[O-],-20%,-5%,0%
Cc1ccc2c(nc3s/c(=C\c4ccc(-c5ccccc5C(=O)O)o4)c(=O)n32)c1C,-26%,-8%,-26%
COc1ccccc1N1C(=O)NC(=O)/C(=C/c2ccc3c(c2)Cc2ccccc2-3)C1=O,-18%,?,32µM*
SMILES,AmpC inh no detg,AmpC detergent,Sm TGR block
Cc1c(C(=O)Nc2cccc(F)c2)cnn1-c1ccccc1,-22%,-15%,-1%
COc1ccccc1NC(=O)CN1CCN(CC(=O)Nc2ccc3c(c2)OCO3)CC1,59%,0%,-27%
COc1ccc(S(=O)(=O)N2CCN(Cc3cc(OC)c(O)c(OC)c3)CC2)cc1,8%,1%,3.5µM*
Cc1ccc(-c2nnn(CC(=O)N(CCO)C(C(=O)NC3CCCC3)c3ccc(F)cc3)n2)o1 (configuration not stated),6%,2%,12%
O=C(CNC(=O)c1ccc(F)cc1)NCc1ccc(S(=O)(=O)N2CCOCC2)cc1,-11%,0%,89µM*
CCOc1ccccc1CNC(=O)Cn1ncn2nc(-c3cccs3)cc2c1=O,.,15%,-2%
Cc1ccc(S(=O)(=O)N2CCN(S(=O)(=O)N3CCC(C)CC3)CC2)cc1C,-2%,-9%,-3%
